Calls of active or inactive are those of the source. Unless noted, how the calls were made is not given here.
What was measured:
[1] = HepG2 liver cancer cell viability effects, profiling panel, resazurin fluorescence, 24 h, PK04 Diversity Set (AID 1172); conditions: higher = more signal
[2] = basal S. cerevisiae growth modulation, no modifier, primary screen, OD600, strain BY4716, 24 h, basal condition (AID 1173); conditions: OD600, 24 h, higher = more signal, called active from +8 up or from −8 down
[3] = MM1S myeloma cell viability, profiling panel, resazurin fluorescence, basal, 24 h, PK04 Diversity Set (AID 1174); conditions: higher = more signal, called active from +8 up or from −8 down;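 further: MM1S multiple myeloma cell line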
[4] = biological target: Dihydroorotate dehydrogenase (quinone), mitochondrial (Plasmodium falciparum (isolate 3D7)) (UniProt Q08210); assay: PfDHODH enzyme inhibitors, primary screen, biochemical, C-terminal His tag, absorbance 600 nm (AID 1175); conditions: DCIP absorbance 600 nm, higher = more signal, called active from +8 up or from −8 down;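 further: recombinant parasite enzyme with a five histidine tag at its C terminus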
[5] = P. aeruginosa biofilm formation inhibitors, primary screen, strain PAO1, LB-PBS medium, absorbance 600 nm (AID 1176); conditions: P. aeruginosa PAO1 growth/biofilm, A600, 12 h; higher = more signal
[6] = S. cerevisiae RM11-1a growth modifiers, primary screen, strain RM11-1a, OD600, basal, 24 h (AID 1177); conditions: OD600, 24 h, higher = more signal, called active from +8 up or from −8 down;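 further: cultures grown under basal conditions with no added stressor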
[7] = E. coli acrAB mutant growth effects, primary screen, E. coli filamentation inducers, strain DRC39, OD650, 24 h (AID 1178); conditions: higher = more signal, called active from +8 up or from −8 down;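 further: growth measured as culture turbidity by optical density at 650 nm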
[8] = E. coli acrAB mutant growth effects, primary screen, E. coli filamentation inducers, strain DRC39, OD650, 48 h (AID 1179);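 further: screen aims at cell division blockers that make cells filament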; conditions: E. coli DRC39 delta-acrAB growth, higher = more signal, called active from +8 up or from −8 down
[9] = RPMI8226 myeloma cell viability, profiling panel, resazurin fluorescence, basal, 24 h, PK04 Diversity Set (AID 1180); conditions: higher = more signal;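 further: RPMI8826 multiple myeloma cell line at 5000 cells per well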
[10] = biological target: E3 ubiquitin-protein ligase XIAP (Homo sapiens) (UniProt P98170); assay: XIAP binders, primary screen, biophysical, small-molecule microarray, fluorescence 635 nm (AID 1181); conditions: small-molecule microarray binding, higher = more signal;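 further: score merges 667 nm emission and signal to noise over triplicate slides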
[11] = test system: XIP peptide (Xip251-270) binding; assay: small-molecule binders of XIP peptide, primary screen, biochemical, small-molecule microarray, fluorescence 635/667 nm, 0.1 µg/mL protein (AID 1182); conditions: fluorescent protein binding, 635 nm, higher = more signal, called active from +8 up or from −8 down
[12] = test system: XIP peptide (Xip251-270); assay: small-molecule binders of XIP peptide, primary screen, biochemical, small-molecule microarray, fluorescence 635/667 nm, 0.5 µg/mL protein (AID 1183); conditions: small-molecule microarray binding, fluorescence 635 nm; higher = more signal
[13] = Plasmodium falciparum growth inhibition, primary screen, strain 3D7, DAPI fluorescence, 100 nL (AID 1184);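 further: parasites grown inside human red blood cells in medium with human serum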; conditions: P. falciparum 3D7 growth, 3 d, higher = more signal
[14] = biological target: Homeobox protein Hox-A13 (Mus musculus) (UniProt Q62424); assay: inhibitors of HoxA13-DNA binding, primary screen, biochemical, fluorescence polarization, labeled oligonucleotide (AID 1185); conditions: 15 min, higher = more signal, called active from +8 up or from −8 down
[15] = inhibitors of hydroxyurea-induced Chk1 phosphorylation, primary screen, imaging, HeLa, phospho-Chk1 antibody, percent positive cells (AID 1186); conditions: hydroxyurea-induced phospho-Chk1 immunofluorescence imaging, higher = more signal
[16] = inhibitors of hydroxyurea-induced Chk1 phosphorylation, primary screen, imaging, HeLa, phospho-Chk1 nuclear intensity (AID 1187); conditions: hydroxyurea-induced phospho-Chk1 immunofluorescence imaging, higher = more signal

Chain of E3 ubiquitin-protein ligase XIAP (Homo sapiens) (P98170 whole entry, looked up): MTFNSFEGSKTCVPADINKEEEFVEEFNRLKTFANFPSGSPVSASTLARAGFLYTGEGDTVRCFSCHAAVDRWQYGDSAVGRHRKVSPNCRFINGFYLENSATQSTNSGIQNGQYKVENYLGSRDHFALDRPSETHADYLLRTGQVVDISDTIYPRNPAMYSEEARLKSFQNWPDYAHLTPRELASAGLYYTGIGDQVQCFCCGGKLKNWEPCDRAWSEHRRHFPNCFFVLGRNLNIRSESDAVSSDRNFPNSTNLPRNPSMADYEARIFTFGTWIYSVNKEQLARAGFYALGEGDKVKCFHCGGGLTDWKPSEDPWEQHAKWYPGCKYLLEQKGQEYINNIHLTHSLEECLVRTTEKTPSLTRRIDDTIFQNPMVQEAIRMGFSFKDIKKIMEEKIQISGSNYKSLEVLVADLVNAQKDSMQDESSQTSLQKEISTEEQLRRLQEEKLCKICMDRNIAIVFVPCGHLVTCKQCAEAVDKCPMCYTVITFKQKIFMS
Chain of Homeobox protein Hox-A13 (Mus musculus) (Q62424 whole entry, looked up): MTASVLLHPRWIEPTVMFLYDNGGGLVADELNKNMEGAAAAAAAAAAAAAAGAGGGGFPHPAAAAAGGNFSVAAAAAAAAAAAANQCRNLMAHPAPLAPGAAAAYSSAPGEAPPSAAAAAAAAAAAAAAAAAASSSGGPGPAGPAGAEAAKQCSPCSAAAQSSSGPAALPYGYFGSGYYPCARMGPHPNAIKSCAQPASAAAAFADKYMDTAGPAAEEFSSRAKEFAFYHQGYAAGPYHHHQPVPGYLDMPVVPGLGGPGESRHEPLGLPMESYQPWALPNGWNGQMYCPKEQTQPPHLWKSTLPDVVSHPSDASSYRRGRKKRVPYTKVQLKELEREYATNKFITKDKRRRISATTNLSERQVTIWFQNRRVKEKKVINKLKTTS
Chain of Dihydroorotate dehydrogenase (quinone), mitochondrial (Plasmodium falciparum (isolate 3D7)) (Q08210 whole entry, looked up): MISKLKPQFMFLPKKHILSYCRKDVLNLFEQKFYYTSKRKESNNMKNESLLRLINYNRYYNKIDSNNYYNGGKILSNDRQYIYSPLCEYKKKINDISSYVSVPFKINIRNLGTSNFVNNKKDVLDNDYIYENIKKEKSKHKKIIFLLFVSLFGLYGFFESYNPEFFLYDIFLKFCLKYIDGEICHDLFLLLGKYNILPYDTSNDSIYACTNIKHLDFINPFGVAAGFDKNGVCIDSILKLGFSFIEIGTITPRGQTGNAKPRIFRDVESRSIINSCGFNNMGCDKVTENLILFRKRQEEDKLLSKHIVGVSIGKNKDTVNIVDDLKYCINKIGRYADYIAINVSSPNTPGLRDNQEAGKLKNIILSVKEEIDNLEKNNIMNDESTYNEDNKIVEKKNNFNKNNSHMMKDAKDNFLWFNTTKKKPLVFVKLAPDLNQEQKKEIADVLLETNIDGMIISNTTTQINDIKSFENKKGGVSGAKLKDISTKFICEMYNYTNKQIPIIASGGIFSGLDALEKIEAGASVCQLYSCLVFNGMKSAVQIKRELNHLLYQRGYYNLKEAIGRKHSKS

Row | Compound | z-score [1] | z-score [2] | z-score [3] | composite z-score [4] | z-score [5] | z-score [6] | z-score [7] | z-score [8] | z-score [9] | composite z-score [10] | composite z-score [11] | composite z-score [12] | z-score [13] | z-score [14] | z-score [15] | z-score [16]
1 | COC(=O)[C@@]1(Cc2ccccc2)[C@H]2c3cc(C(=O)N(C)C)n(Cc4ccc(OC)c(OC)c4)c3C[C@H]2CN1C(=O)c1ccccc1 | -0.872 | 0.721 (inactive) | -0.799 (inactive) | -0.831 (inactive) | 0.302 (inactive) | 0.358 (inactive) | -0.874 (inactive) | -0.695 (inactive) | -2.19 | -0.289 | 0.713 (inactive) | 0.664 | -1.44 | -4.39 (inactive) | 0.639 (inactive) | 0.614 (inactive)
2 | COc1cc2c(cc1O)C(c1cccs1)N(Cc1cccc(OC(F)(F)F)c1)CC2 (stereo not given) | -0.688 | -3.07 (inactive) | -1.11 (inactive) | -4.69 (inactive) | -0.0623 (inactive) | -0.728 (inactive) | -0.0378 (inactive) | 1.14 (inactive) | -1.93 | 0.171 | 1.78 (inactive) | 0.775 | -1.9 | -2.17 (inactive) | -1.02 (inactive) | -2.12 (inactive)
3 | COC(=O)[C@@]1(Cc2ccccc2)[C@H]2c3cc(C(=O)N4CCCC4)n(Cc4ccc(O)c(OC)c4)c3C[C@H]2CN1C(=O)c1ccccc1 | -1.82 | 1.93 (inactive) | -0.948 (inactive) | 0.05 (inactive) | 0.675 (inactive) | 1.8 (inactive) | -1.12 (inactive) | -0.697 (inactive) | -2.74 | 0.224 | 0.469 (inactive) | -0.333 | -1.32 | -4.6 (inactive) | 1.13 (inactive) | 0.678 (inactive)
4 | COc1ccc(C(O)C2C=CC3C(=O)N(C)C(=O)C3N2NC(=O)OC(C)(C)C)c2ccccc12 (stereo not given) | -1.78 | -1.15 (inactive) | -0.0317 (inactive) | 0.799 (inactive) | 0.503 (inactive) | 1.06 (inactive) | -0.45 (inactive) | -0.765 (inactive) | -0.993 | -0.193 | 0.661 (inactive) | 0.744 | -0.526 | -4.22 (inactive) | 0.667 (inactive) | 0.704 (inactive)
5 | COc1ccc([Si](C)(C)[C@H]2[C@H](CCn3cc([C@H](O)c4ccccc4)nn3)O[C@@]3(C(=O)N(C)c4ccccc43)[C@@H]2C)cc1 | 0.894 | 0.0785 (inactive) | -0.722 (inactive) | -0.778 (inactive) | 0.92 (inactive) | 1.01 (inactive) | 0.445 (inactive) | 0.416 (inactive) | -0.568 | 0.393 | 0.014 (inactive) | -0.325 | -1.52 | -6.41 (inactive) | -0.179 (inactive) | 0.36 (inactive)
6 | CCC(CC)C(O)C1C=CC2C(=O)N(c3ccccc3)C(=O)C2N1Nc1ccccc1 (stereo not given) | 1.48 | -1.61 (inactive) | 0.33 (inactive) | 0.246 (inactive) | 2.07 (inactive) | -0.166 (inactive) | 0.55 (inactive) | 0.503 (inactive) | 0.0861 | 0.212 | 0.285 (inactive) | 0.816 | 0.0789 | -3.76 (inactive) | 0.263 (inactive) | 0.0193 (inactive)
7 | COc1ccc(C#Cc2ccc3c(c2)[C@]2(C(=O)N3)[C@H](c3ccc(O)cc3)N3[C@H](c4ccccc4)[C@H](c4ccccc4)OC(=O)[C@H]3[C@@H]2C(=O)N2CCc3cc(OC)c(OC)cc3C2)cc1 | 0.449 | 1.14 (inactive) | -0.309 (inactive) | -0.103 (inactive) | 1.37 (inactive) | 0.816 (inactive) | -0.101 (inactive) | 0.304 (inactive) | -0.333 | -0.0582 | 0.409 (inactive) | 0.465 | -2 | -1.17 (inactive) | -0.0377 (inactive) | -0.187 (inactive)
8 | C[N+](C)(C)CCCC[C@@H]1NC(=O)[C@@H]2C[C@H](C(=O)NCCCCCN)[C@H](c3ccc(O)cc3)N2C1=O | 0.236 | -0.812 (inactive) | 0.883 (inactive) | -2.28 (inactive) | 1.11 (inactive) | -3.02 (inactive) | 1.08 (inactive) | 1.48 (inactive) | 0.555 | 0.346 | 0.941 (inactive) | 0.831 | 0.117 | -0.32 (inactive) | -0.661 (inactive) | -0.154 (inactive)
9 | O=c1cccc(-c2ccccc2Cl)o1 | -0.611 | -2.25 (inactive) | -0.111 (inactive) | -0.316 (inactive) | -0.0043 (inactive) | -0.234 (inactive) | -0.366 (inactive) | -0.608 (inactive) | -0.698 | -0.0999 | -0.143 (inactive) | -0.231 | 0.382 | -0.226 (inactive) | 0.266 (inactive) | -0.26 (inactive)
10 | CC(C)[Si](C#CCCCC#N)(Oc1ccccc1Br)C(C)C | -0.192 | -3.82 (inactive) | 0.456 (inactive) | 0.0781 (inactive) | 0.313 (inactive) | -0.218 (inactive) | -0.9 (inactive) | -0.832 (inactive) | -0.193 | -0.0525 | 0.983 (inactive) | -0.0206 | 0.306 | -1.08 (inactive) | 0.365 (inactive) | 0.0882 (inactive)
